Assay [1] concerns the target Toll-like receptor 9 (Homo sapiens) (UniProt Q9NR96). The experiment in a line: disruptors of TLR9 binding to MyD88 – cell-based, CHO, BLA complementation, fluorescence, triplicate, confirmation (AID 540250;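 active = mean inhibition across three repeats above about 21% taken from the earlier screen, limit read from the data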;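 also: blue over green emission ratio reports constitutive TLR9 MyD88 association via BLA complementation; 0% = DMSO vehicle wells and 100% = clavulanate BLA inhibitor wells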). To be noted: CCF4 FRET ratio, at 4.98 µM, stronger effect = higher value.
A short description of assay [2]: BLA reporter readout interference – cell-based, fluorescence, artefact control for TLR9-MyD88 binding inhibitor project (AID 540251;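 active = mean inhibition above a 50% cutoff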;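 also: counterscreen of TLR9-MyD88 hits on CMV-driven BLA in CHO-K1 cells; 0% = DMSO alone and 100% = clavulanate blocking BLA; higher means less blue over green ratio so more BLA blockade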). As to conditions: CHO-BLA cells, CCF4 FRET ratio, at 4.98 µM, stronger effect = higher value.
Assay [3] in a line: CHO cell viability loss – luminescence, single concentration, cytotoxicity control for TLR9-MyD88 binding inhibitor project (AID 588336; in the data active = inhibition above about 11%). To be noted: TLR9-MyD88 CHO cells cytotoxicity, at 4.98 µM, stronger effect = higher value.
The target of assay [4] is Receptor-interacting serine/threonine-protein kinase 2 (Homo sapiens) (UniProt O43353). The assay is described as follows: inhibitors of RIPK2 association with NOD2 – fluorescence, CHO cells, BLA complementation, triplicate, confirmation (AID 624370;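 active = mean inhibition across replicates above a set limit taken from the earlier primary screen, cut at about 21% in these data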;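 also: 0% = DMSO-only wells and the high end = clavulanate BLA-blocked wells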). To be noted: CCF4 FRET, at 4.98 µM, stronger effect = higher value.
A short description of assay [5]: BLA reporter readout interference – cell-based, CHO-K1 CMV-bla, CCF4 FRET, fluorescence, artefact control for NOD2-RIPK2 interaction inhibitor project, confirmation (AID 624371;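 active = mean inhibition above the low-control mean inhibition plus three low-control SD, cut at about 11% in these data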;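 also: 0% = DMSO only wells and 100% = clavulanate high control wells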). To be noted: CCF4 FRET ratio, counterscreen, at 4.98 µM, stronger effect = higher value.
In assay [6] the test system is transactivating tegument protein VP16 (Human herpesvirus 1). The assay is described as follows: compounds suppressing VP16-driven luciferase signal – cell-based, luminescence, single concentration, counter-screen for SRC2 inhibitor project (AID 652007; in the data active = inhibition above about 36%). As to conditions: cell-based VP16 transactivation luciferase reporter, at 8.9 µM, stronger effect = higher value. On the technique in general: A counterscreen serves to expose hits that act by an unwanted route or on another target.

Assay [7] deals with Nuclear receptor coactivator 2 (Homo sapiens) (UniProt Q15596). The assay is described as follows: inhibition of GAL4-SRC2 driven luciferase expression – cell-based, luminescence, HEK293, triplicate, confirmation (AID 652008;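 active = mean inhibition above 46.5%, the solvent-only control mean plus 3 SD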;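 also: 0% = DMSO-treated cells and 100% = Gossypol at 36 µM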). To be noted: HEK293 GAL4-SRC2 luciferase reporter, at 8.9 µM, stronger effect = higher value. (In a reporter assay the amount or activity of a reporter protein is the signal.)

Assay [8] has as its target Serine protease HTRA1 (Homo sapiens) (UniProt Q92743). The experiment in a line: confirming inhibition of human HTRA1 – biochemical, fluorescence polarization, confirmation (AID 540248;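 active = mean inhibition over three repeats above a set limit taken from the earlier primary screen, cut at about 37% in these data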;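 also: 0% = HTRA1 with DMSO and 100% = wells lacking HTRA1; inhibitors block probe binding so polarization drops and inhibition rises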). As to conditions: recombinant HTRA1, FP-rhodamine activity-based probe, at 5.96 µM, stronger effect = higher value. For orientation: Polarisation of emitted light reports the rotation of a fluorescent probe.

For assay [9], the target named is (Lyso)-N-acylphosphatidylethanolamine lipase (Mus musculus) (UniProt Q8VD66). The experiment in a line: mouse ABHD4 hydrolase blockers, triplicate – biochemical, fluorescence polarization, confirmation (AID 720658;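 active = mean inhibition across replicates above the hit cutoff set in the primary screen, cut at about 30% in these data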;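 also: 0% = wild-type ABHD4 with DMSO and 100% = catalytically dead S159A mutant with DMSO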). To be noted: purified mABHD4, FP-Rh probe fluorescence polarization; at 8.92 µM; stronger effect = higher value.
Assay [10] addresses Nuclear receptor coactivator 3 (Homo sapiens) (UniProt Q9Y6Q9). The experiment in a line: NCOA3 GAL4-fusion reporter inhibition – cell-based, luminescence, quadruplicate, confirmation (AID 588792;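 active = mean inhibition over 43.08%, the solvent-only control mean plus 3 SD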;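 also: 0% = DMSO treated cells and 100% = gossypol at 36 µM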). As to conditions: HEK293 GAL4-SRC3 luciferase reporter, at 3.6 µM, stronger effect = higher value.
The test system of assay [11] is transactivating tegument protein VP16 (Human herpesvirus 1), Gal4-VP16 luciferase reporter. The assay is described as follows: repression of VP16-driven luciferase reporter – cell-based, luminescence, high throughput, counter-screen for SRC3 inhibitor project (AID 588794). To be noted: mammalian cells, at 3.6 µM, stronger effect = higher value.

The term inhibition denotes the change of the read-out against control, counted positive when it falls.

Values joined by “and” are separate entries in the source; they are usually repeats but may differ in a detail not shown here. Equal values may be shown once. Values without a mark were called inactive. Some of the results follow. Active and inactive are the calls of the source. Rule as the data show it, unless noted: active = inhibition above about 30%; inactive = the rest.

Sequence of Receptor-interacting serine/threonine-protein kinase 2 (Homo sapiens) (O43353 whole entry, looked up): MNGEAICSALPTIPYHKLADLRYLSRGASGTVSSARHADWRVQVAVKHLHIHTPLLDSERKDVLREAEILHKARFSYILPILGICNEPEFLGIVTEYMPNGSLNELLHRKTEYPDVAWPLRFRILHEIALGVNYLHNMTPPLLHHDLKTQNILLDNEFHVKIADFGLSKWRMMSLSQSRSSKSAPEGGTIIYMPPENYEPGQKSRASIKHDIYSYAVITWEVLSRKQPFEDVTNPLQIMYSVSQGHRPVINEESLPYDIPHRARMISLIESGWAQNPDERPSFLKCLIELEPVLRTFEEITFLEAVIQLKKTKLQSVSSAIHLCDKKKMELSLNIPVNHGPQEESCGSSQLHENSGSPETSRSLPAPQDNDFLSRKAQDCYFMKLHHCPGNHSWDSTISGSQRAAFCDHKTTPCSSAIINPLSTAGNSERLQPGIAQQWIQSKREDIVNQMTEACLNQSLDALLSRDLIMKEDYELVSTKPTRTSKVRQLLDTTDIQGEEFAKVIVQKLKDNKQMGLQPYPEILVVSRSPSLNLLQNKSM
Sequence of Nuclear receptor coactivator 3 (Homo sapiens) (Q9Y6Q9 whole entry, looked up, the tested form may be a part): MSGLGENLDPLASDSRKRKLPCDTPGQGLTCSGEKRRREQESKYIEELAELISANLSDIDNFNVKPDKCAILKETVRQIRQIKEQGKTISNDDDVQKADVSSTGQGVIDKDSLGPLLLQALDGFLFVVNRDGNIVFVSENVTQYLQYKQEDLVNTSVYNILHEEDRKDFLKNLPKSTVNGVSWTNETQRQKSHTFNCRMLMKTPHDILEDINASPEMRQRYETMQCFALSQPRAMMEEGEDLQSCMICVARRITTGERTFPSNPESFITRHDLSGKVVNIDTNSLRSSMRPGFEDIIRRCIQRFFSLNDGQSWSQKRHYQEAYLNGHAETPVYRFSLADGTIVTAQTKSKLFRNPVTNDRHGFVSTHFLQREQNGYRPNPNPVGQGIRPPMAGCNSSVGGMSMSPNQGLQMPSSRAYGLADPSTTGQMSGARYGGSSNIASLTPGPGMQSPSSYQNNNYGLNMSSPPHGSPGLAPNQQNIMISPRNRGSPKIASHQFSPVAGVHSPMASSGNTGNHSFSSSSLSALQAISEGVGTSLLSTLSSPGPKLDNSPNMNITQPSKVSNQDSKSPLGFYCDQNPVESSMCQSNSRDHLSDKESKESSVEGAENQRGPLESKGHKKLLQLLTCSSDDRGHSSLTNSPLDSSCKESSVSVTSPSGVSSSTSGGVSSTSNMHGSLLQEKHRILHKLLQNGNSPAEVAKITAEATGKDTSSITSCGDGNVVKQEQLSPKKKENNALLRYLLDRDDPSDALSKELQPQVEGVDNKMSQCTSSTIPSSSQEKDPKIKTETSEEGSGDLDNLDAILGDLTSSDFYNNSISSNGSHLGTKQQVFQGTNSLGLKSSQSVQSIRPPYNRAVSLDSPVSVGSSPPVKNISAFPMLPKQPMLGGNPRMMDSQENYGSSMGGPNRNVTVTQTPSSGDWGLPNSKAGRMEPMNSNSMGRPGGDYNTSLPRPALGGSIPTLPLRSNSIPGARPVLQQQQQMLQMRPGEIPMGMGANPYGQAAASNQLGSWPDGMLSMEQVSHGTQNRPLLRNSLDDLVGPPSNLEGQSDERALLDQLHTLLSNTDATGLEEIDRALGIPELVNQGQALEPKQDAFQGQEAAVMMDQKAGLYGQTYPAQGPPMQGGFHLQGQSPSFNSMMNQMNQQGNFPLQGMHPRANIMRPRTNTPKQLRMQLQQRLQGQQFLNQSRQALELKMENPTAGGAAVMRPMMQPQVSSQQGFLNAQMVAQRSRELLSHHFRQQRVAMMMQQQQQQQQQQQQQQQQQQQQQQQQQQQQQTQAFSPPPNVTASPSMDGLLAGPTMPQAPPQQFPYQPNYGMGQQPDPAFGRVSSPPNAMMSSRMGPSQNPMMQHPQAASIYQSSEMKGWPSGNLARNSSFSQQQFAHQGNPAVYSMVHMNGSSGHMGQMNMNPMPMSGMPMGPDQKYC
Sequence of Toll-like receptor 9 (Homo sapiens) (Q9NR96 whole entry, looked up): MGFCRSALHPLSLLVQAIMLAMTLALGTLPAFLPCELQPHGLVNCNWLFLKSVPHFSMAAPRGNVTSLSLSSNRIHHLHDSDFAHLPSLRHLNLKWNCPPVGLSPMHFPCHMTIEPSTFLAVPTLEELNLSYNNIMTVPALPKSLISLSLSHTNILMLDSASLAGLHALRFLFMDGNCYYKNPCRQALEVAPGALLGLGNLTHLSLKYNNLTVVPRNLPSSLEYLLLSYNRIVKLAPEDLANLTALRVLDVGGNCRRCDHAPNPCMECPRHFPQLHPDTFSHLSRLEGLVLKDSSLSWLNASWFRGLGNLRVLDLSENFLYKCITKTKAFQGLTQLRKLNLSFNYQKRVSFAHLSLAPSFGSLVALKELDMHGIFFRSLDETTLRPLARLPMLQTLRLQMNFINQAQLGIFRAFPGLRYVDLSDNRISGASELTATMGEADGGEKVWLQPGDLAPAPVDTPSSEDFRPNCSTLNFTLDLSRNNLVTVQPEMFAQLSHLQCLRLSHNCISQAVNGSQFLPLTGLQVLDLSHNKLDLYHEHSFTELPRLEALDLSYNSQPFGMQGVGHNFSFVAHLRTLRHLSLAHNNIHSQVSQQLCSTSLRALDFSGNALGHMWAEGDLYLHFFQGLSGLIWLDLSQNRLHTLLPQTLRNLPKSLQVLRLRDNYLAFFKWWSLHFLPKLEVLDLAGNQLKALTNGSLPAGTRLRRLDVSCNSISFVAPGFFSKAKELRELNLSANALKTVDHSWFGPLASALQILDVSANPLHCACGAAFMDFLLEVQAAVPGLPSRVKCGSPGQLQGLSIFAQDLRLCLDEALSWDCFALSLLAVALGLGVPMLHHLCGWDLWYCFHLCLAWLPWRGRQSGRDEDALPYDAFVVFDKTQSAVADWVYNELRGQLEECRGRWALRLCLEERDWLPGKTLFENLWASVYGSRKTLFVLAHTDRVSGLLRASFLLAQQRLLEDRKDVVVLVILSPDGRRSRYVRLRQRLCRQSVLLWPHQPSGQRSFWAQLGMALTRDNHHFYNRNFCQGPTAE
Sequence of (Lyso)-N-acylphosphatidylethanolamine lipase (Mus musculus) (Q8VD66 whole entry, looked up, the tested form may be a part): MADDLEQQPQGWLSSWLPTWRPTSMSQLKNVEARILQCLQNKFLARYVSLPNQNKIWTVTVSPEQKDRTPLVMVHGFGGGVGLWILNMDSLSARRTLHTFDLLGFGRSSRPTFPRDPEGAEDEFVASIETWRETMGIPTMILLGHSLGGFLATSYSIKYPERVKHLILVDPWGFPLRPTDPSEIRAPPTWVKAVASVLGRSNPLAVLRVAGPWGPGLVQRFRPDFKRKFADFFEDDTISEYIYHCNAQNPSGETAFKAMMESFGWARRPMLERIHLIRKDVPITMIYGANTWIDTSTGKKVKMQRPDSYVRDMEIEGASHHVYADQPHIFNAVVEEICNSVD
Sequence of Nuclear receptor coactivator 2 (Homo sapiens) (Q15596 whole entry, looked up, the tested form may be a part): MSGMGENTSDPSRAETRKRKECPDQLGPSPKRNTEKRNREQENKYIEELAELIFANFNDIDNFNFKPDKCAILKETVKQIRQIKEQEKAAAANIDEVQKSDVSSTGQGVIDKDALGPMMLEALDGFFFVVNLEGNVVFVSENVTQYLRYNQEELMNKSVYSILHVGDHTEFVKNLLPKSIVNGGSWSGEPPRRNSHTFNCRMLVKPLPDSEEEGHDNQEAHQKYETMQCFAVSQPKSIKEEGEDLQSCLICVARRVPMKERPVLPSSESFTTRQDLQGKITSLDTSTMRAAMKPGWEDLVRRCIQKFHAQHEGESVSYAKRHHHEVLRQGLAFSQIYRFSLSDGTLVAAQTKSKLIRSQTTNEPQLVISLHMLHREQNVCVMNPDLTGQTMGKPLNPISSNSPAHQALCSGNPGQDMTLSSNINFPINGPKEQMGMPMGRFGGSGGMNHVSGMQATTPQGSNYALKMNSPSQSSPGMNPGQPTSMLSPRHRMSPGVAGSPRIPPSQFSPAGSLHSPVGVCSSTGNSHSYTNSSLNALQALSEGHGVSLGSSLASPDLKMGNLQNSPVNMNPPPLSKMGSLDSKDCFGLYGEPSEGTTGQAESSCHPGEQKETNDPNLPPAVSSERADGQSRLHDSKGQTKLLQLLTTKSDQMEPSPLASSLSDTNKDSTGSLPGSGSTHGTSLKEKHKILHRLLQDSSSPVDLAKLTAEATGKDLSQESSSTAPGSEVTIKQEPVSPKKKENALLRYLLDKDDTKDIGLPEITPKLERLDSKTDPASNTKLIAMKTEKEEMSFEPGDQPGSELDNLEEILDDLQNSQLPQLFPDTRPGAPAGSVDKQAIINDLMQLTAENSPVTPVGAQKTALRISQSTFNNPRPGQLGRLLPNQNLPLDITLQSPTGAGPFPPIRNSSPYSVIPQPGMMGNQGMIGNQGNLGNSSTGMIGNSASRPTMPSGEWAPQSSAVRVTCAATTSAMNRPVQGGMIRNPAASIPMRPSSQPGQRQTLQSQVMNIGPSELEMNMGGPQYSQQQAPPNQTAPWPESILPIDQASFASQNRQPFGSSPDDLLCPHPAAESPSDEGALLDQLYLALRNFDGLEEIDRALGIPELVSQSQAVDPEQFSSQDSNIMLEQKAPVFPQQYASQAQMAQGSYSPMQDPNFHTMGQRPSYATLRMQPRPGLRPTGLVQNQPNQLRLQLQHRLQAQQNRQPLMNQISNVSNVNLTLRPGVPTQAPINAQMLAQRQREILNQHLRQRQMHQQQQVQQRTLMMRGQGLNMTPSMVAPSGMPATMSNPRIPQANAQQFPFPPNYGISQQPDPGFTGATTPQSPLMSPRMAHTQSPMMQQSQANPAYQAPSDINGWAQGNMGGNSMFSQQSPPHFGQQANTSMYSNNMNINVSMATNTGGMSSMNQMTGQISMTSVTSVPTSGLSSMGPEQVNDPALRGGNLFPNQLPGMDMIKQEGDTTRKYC

Take `Cc1cc2oc3ccc(NCCC4CCCN4C)cc3c(=O)c2cc1C` (configuration not stated): the inhibition in [1] is 19.1%; in assay [2], 16.7%; in assay [3], 31% (active); in assay [4], 42.8% (active); in assay [5], 38.5% (active).

Consider `COc1ccc(-c2nc3cnccn3c2NC2CCCCC2)cc1-c1cccc(Cl)c1`, for which the inhibition was 25.7% (active) in assay [1]; 29.5% in [2]; -0.82% in assay [3]; 39.6% (active) and 39.4% (active) in assay [4]; 49.6% (active) and 50.5% (active) in assay [5].

Turning to `Cc1cccc(CS(=O)(=O)c2ncc(Cl)c(C(=O)Nc3ccc(F)cc3)n2)c1`, the inhibition in assay [1] is 38.1% (active); in assay [2] it was 20.7%; in [3], 99.1% (active); in assay [4] it was 82.9% (active); in assay [5], 31.5% (active); in assay [6], 69.8% (active). Further, the inhibition in assay [7] is 80.6% (active).

As to `O=C1C(Cl)=C(Oc2ccccc2)C(=O)c2ccccc21`, the inhibition in [1] is 79% (active); in [2], 17.5%; in assay [3], 96.2% (active).

As for `C[N+](C)(C)CCNC(=O)c1cc[n+](Cc2ccccc2)c(/C=N/O)c1`, the inhibition in assay [1] is 7.66%; in [2], 6.76%; in assay [3], -0.18%.

In the case of `COc1ccc(OC)c(N=Cc2c(O)[nH]c3ccccc23)c1`, the inhibition in assay [1] was -1.61%; in [2], 1.7%; in assay [3], 19.8% (active); in assay [4] it was 61.8% (active); in [5], 59.3% (active).

For `Brc1ccccc1C1Nc2cccc3cccc(c23)N1`, the inhibition in [8] is 2.05%; in assay [9], 42.5% (active).

On to `Cc1c(Cl)cccc1NC(=O)CCC(=O)N/N=C/c1ccc[nH]1`, for which the figures for the inhibition in assay [10] and in assay [11] were 13.6% and 14.5%, respectively.

As to `COc1ccc2nc(NC(=O)C3CCN(S(=O)(=O)c4cccs4)CC3)sc2c1`, the inhibition in assay [10] is 20.3%; in assay [11] it was 15.2%.

As for `COc1ccc(C(=O)Nc2ccc(N3CCN(C(=O)c4ccccc4C)CC3)cc2)cc1`, the figures for the inhibition in assay [10] and in assay [11] were 28.4% and 25.1%, respectively.

For `Cn1nc(C(F)(F)F)c(-c2ccccc2)c1NC(=O)c1cccnc1`, the results for the inhibition in assay [10] and in assay [11] were 18.6% and 11.4%, respectively.

On to `COc1ccc(-c2cc(C(=O)N3CCN(c4ncccn4)CC3)c3ccccc3n2)c(OC)c1`, for which the inhibition in assay [10] is 0.79%; in [11], -9.7%.

On to `COc1ccc(C)cc1NS(=O)(=O)c1ccc(NC(=O)CN(c2cc([N+](=O)[O-])ccc2C)S(C)(=O)=O)cc1`, for which the inhibition in assay [10] is 58.6% (active); in [11], -20%.

As to `CC(C)OC(=O)c1sc2nc(-c3ccccc3)ccc2c1N`, the inhibition was 23.7% in assay [10] and -2.61% in assay [11].

Turning to `CCCC(=O)NC(c1ccc(OC)cc1)c1ccc2cccnc2c1O` (configuration not stated), the inhibition in assay [10] is 57.7% (active); in assay [11], 63.7% (active).

For the compound `O=C(N/N=C/c1cc(Cl)ccc1O)c1cccnc1`, the inhibition in assay [10] was 15.7%; in assay [11] it was 41.4% (active).

For the compound `O=C(CNc1cccc2ccccc12)N/N=C/c1ccc[nH]1`, the inhibition is 7.38% in assay [10] and 5.09% in assay [11].

For the compound `CC1(C)C2CCC(C2)C1C/C=N/NC(N)=S` (configuration not stated), the inhibition was 17.5% in assay [10] and 13.4% in assay [11].

For `CC(C)Nc1nc(Cl)nc(NNC(=O)C(C)Oc2ccccc2)n1` (configuration not stated), the inhibition in assay [10] was -3.52%; in assay [11] it was 4.03%.

`COc1ccc(N/N=C2/CCCCC2=O)cc1`: the values for the inhibition in assay [10] and in assay [11] were -38.4% and 21%, respectively.

Regarding `Cc1ccsc1/C=N/NC(=O)CNC(=O)c1ccccc1`, the inhibition is -11.5% in assay [10] and -7.26% in assay [11].

`CC(=O)c1cc(CC=C(C)C)c(O)c(CC=C(C)C)c1O`: the inhibition in [10] is 4.99%; in assay [11] it was -4.39%.

As for `C=CCn1c(SCC(=O)NC2CCCC2)nnc1-c1ccccn1`, the inhibition is -14.7% in [10] and -2.97% in assay [11].

With `COc1ccccc1C(CNc1ccc(S(=O)(=O)N2CCCC2)cc1[N+](=O)[O-])N(C)C` (configuration not stated), the inhibition in [10] was 23.9%; in assay [11], 24.9%.

For `c1cncc(CNc2ncnc3sc4c(c23)CCC4)c1`, the figures for the inhibition in assay [10] and in assay [11] were 23.1% and 9.1%, respectively.

In the case of `COc1ccc2c(c1)CCc1cnc(N)nc1-2`, the inhibition in [10] is 20%; in assay [11] it was 10.4%.

In the case of `O=C(N/N=C/c1cc(Br)ccc1OC(=O)c1ccc(Br)cc1)c1ccncc1`, the inhibition is 20.5% in assay [10] and 28% in assay [11].

`CCc1ccc(CN(C)C(=O)c2cc(COc3cccc4cnccc34)on2)cc1`: the results for the inhibition in assay [10] and in assay [11] were 18.4% and 33.7% (active), respectively.

As for `CCc1nc(Nc2ccc3nccnc3c2)c2oc3ccccc3c2n1`, the figures for the inhibition in [10] and in assay [11] were 5.99% and 13.6%, respectively.

`CCN(CC)c1ccc(/C=N/NC(=O)c2ccc3nc[nH]c3c2)c(O)c1`: the values for the inhibition in assay [10] and in assay [11] were 51.3% (active) and 50.6% (active), respectively.

On to `Clc1ccc(C[n+]2cc(-c3ccccc3)n3c2CCCCC3)c(Cl)c1`, for which the inhibition in assay [10] is 22.4%; in assay [11], 46.7% (active).

`Cc1cc(C=C2C(=O)c3ccccc3C2=O)c(C)n1-c1ccccc1`: the values for the inhibition in [10] and in assay [11] were 67.5% (active) and 43.2% (active), respectively.

With `Cc1nc2ccccn2c1-c1ccnn1S(=O)(=O)c1ccc(F)cc1`, the inhibition in assay [10] was 3.74%; in [11] it was 12.3%.

In the case of `CC(C)C(C)NC(=O)CSc1ccc(S(=O)(=O)N2CCOCC2)cn1` (configuration not stated), the inhibition in assay [10] was -6.95%; in [11], 8.39%.

With `COc1ccc(NC(=O)C2CCN(S(=O)(=O)c3ccc4c(c3)CC(C)N4C(C)=O)CC2)cc1OC` (configuration not stated), the inhibition is 9.24% in assay [10] and 5.82% in [11].

Consider `COc1ccc2c(c1)N(C)/C(=C/c1cccc[n+]1C)S2`, for which the inhibition is -6.44% in [10] and 37.5% (active) in assay [11].

In the case of `COc1ccc(CCN2C(=O)C(Oc3ccccc3C)C2c2ccc3c(c2)OCO3)cc1` (configuration not stated), the inhibition in assay [10] is 2.45%; in assay [11] it was 8.58%.

As to `O=C(N/N=C/c1cc(Br)c(Br)s1)c1ccncc1`, the inhibition in assay [10] was 31.1%; in assay [11], 18.5%.

These data come from PubChem BioAssay.
